# According to PubChem BioAssay (Tox21):
# A number with no mark means an inactive call. Results filed as inconclusive are left out. A call without a number means that no potency is given here. Calls of active or inactive are those of the source. Unless noted, the call rests on the fitted dose curve; in most records, active means well fitted curve in the direction sought with a large enough effect in the repeat runs; inconclusive means weak or mixed curves; inactive means no such curve, though single readings can be large; an effect the other way counts as inactive or inconclusive.
# Experiments:
# [1] = qHTS assay to identify small molecule antagonists of the estrogen related receptor signaling pathway with the pleiotropic PPARgamma coactivator (PGC) from Tox21 10K library - cell viability counter screen (AID 1224840; active means well fitted cell-killing curve with a large enough effect in the repeat runs, not every such curve was filed as active; further: nearly all actives have a fitted effect of over 40% in size; further: potency means the concentration at half of the fitted maximal effect)
# How it was run: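 PGC/ERR cells, 2,000/well; 6 h pre-incubation 37 C/5% CO2; cpd in DMSO via pin tool; 17.5 h 37 C; CellTiter-Fluor, 30 min; fluorescence.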
# [2] = qHTS assay to identify small molecule antagonists of the estrogen related receptor signaling pathway with the pleiotropic PPARgamma coactivator (PGC) from Tox21 10K library (AID 1224841; call rule not given here; further: actives are mostly falling curves and most rising ones were filed inactive; nearly all actives have a fitted effect of over 50% in size; further: potency means the concentration at half of the fitted maximal effect)
# How it was run: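 PGC/ERR cell line, 2,000 cells/well; 6 h pre-incubation 37 C/5% CO2; compounds (DMSO) pinned in; 18 h, 37 C; One-Glo, 30 min RT; luminescence.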
# [3] = qHTS assay to identify small molecule agonists of the estrogen related receptor signaling pathway with the pleiotropic PPARgamma coactivator (PGC) from Tox21 10K library (AID 1224842); further: nearly all actives have a fitted effect of over 15% in size
# How it was run: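 PGC/ERR reporter cells (NTP line) were seeded 2,000 per well, rested 6 h at 37 C/5% CO2, then pin-dosed with compounds in DMSO for 18 h at 37 C; luciferase read by One-Glo luminescence after 30 min at room temperature.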
# [4] = target: Thyrotropin receptor (Homo sapiens) (UniProt P16473); test: qHTS assay to identify small molecule agonists of the thyroid stimulating hormone receptor (TSHR) signaling pathway (AID 1224843; calls by dose curve; further: nearly all actives have a fitted effect of over 45% in size; further: potency means the concentration at half of the fitted maximal effect)
# Sequence of Thyrotropin receptor (Homo sapiens) (P16473 whole entry, looked up): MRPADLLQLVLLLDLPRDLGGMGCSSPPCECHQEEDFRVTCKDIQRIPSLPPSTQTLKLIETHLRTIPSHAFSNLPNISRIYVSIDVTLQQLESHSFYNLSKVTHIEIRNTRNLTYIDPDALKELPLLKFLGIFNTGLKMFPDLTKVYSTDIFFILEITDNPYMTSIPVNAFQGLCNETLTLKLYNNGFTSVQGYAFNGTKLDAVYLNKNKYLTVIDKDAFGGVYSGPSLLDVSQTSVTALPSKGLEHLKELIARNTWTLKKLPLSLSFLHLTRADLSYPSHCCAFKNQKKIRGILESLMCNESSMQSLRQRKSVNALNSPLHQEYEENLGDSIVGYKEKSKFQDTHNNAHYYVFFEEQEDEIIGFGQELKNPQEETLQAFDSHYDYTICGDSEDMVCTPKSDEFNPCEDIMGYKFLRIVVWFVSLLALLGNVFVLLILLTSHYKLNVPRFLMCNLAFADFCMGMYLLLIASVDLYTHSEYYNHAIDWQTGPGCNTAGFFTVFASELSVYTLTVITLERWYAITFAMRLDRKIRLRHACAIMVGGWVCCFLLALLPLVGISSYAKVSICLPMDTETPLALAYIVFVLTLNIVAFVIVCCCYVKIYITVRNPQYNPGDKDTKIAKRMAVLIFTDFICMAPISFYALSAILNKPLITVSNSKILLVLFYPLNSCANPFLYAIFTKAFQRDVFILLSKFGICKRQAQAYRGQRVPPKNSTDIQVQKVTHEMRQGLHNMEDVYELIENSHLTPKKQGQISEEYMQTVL
# How it was run: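 TSHR-expressing HEK293 cells (800 per well) were exposed to compounds for 30 min at room temperature. cAMP was then detected by HTRF competition with cAMP-d2 and anti-cAMP cryptate, read after 1 h at room temperature. Fifteen concentrations, triplicate.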
# [5] = qHTS assay to identify small molecule agonists of the hypoxia (HIF-1) signaling pathway - cell viability counter screen (AID 1224844; calls by dose curve; further: nearly all actives have a fitted effect of over 50% in size; further: potency means the concentration at half of the fitted maximal effect)
# How it was run: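 ME-180 HRE-bla cells, 2,000/well, 0.5% dialyzed FBS; 5 hr settle, 17 hr compound at 37C/5% CO2; CCF4-AM reporter read first, then CellTiter-Glo luminescence after 30 min RT.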
# [6] = qHTS assay to identify small molecule agonists of H2AX - cell viability counter screen (AID 1224847; calls by dose curve; further: nearly all actives have a fitted effect of over 30% in size; further: potency means the concentration at half of the fitted maximal effect)
# How it was run: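 Compounds tested at 15 concentrations were incubated 3 hr at 37C with wild-type CHO-K1 cells; cellular ATP-based luminescence (CellTiter-Glo) indicated viability.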
# [7] = qHTS assay to identify small molecule agonists of the estrogen related receptor (ERR) signaling pathway from Tox21 library (AID 1224849; calls by dose curve; further: nearly all actives have a fitted effect of over 15% in size); conditions: ERR reporter cell line, ONE-Glo luciferase, 18 h; at 92.4 µM (top of the series) unless noted
# How it was run: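 ERR cells, 6 h pre-incubation 37 C/5% CO2; cpd in DMSO pinned; 18 h 37 C; ONE-Glo added, 30 min RT; luminescence read. Agonist mode, qHTS.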
# [8] = qHTS RealTime-Glo MT Cell Viability Assay in HepG2 cells - 24 hour (AID 1224867); further: nearly all actives have a fitted effect of over 50% in size; further: potency means the concentration at half of the fitted maximal effect
# How it was run: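 HepG2 cells (600/well) were dispensed with RealTime-Glo reagents, incubated 5 h at 37 °C, then treated with compounds in DMSO for up to 40 h. Nonlytic NanoLuc luminescence reflecting viable cells was read at each stated time point.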
# [9] = qHTS RealTime-Glo MT Cell Viability Assay in HepG2 cells - 40 hour (AID 1224870); further: nearly all actives have a fitted effect of over 50% in size; further: potency means the concentration at half of the fitted maximal effect
# How it was run: (§1)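 HepG2 cells mixed with RealTime-Glo MT reagents (NanoLuc plus cell-permeant prosubstrate) were seeded at 600 cells/well, incubated 5 h at 37 C/5% CO2, then pinned with compounds in DMSO; nonlytic luminescence tracked viability during 40 h treatment.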
# [10] = A CellTox Green Cytotoxicity Assay to monitor cytotoxicity in HEK293 cells - 40 hour (AID 1224871); further: nearly all actives have a fitted effect of over 45% in size; further: potency means the concentration at half of the fitted maximal effect
# How it was run: (§2)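 Nonlytic real-time cytotoxicity: HEK293 + CellTox Green reagent plated, 5 h preincubation, pintool compound addition (23 nL in DMSO), 37 C for 40 h, fluorescence measured at successive time points.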
# [11] = qHTS RealTime-Glo MT Cell Viability Assay in HepG2 cells - 8 hour (AID 1224873); further: nearly all actives have a fitted effect of over 55% in size; further: potency means the concentration at half of the fitted maximal effect
# How it was run: as §1
# [12] = qHTS RealTime-Glo MT Cell Viability Assay in HEK293 cells - 40 hour (AID 1224874); conditions: RealTime-Glo luminescence; max response: stronger effect = lower value; further: nearly all actives have a fitted effect of over 50% in size; further: potency means the concentration at half of the fitted maximal effect
# How it was run: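 Cells were seeded together with NanoLuc luciferase and a prosubstrate that viable cells reduce to a luciferase substrate. After a 5 h incubation at 37 C/5% CO2, compounds were added and luminescence was measured repeatedly during 40 h of treatment.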
# [13] = target: Nuclear receptor subfamily 1 group I member 3 (Homo sapiens) (UniProt Q14994); test: qHTS assay to identify small molecule agonists of the constitutive androstane receptor (CAR) signaling pathway (AID 1224839);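 further: HepG2 cells stably carrying human CAR and a CYP2B6 luciferase reporter; nearly all actives have a fitted effect of over 15% in size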
# Sequence of Nuclear receptor subfamily 1 group I member 3 (Homo sapiens) (Q14994 whole entry, looked up): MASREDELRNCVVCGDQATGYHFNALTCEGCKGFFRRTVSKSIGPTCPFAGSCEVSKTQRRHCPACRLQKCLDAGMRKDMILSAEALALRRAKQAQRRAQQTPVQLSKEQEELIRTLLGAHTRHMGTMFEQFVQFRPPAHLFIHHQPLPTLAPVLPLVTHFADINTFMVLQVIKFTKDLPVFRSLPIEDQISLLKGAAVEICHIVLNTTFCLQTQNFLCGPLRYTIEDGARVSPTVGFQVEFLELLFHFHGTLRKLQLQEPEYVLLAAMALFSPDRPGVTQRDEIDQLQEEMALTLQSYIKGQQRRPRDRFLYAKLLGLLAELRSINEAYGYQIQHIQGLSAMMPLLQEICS
# How it was run: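 Compounds tested at 15 concentrations on HepG2 cells stably harbouring hCAR and CYP2B6-2.2kb reporter constructs, co-treated with PK11195 (0.75 uM final), 24 h at 37 C; luminescent reporter signal quantified.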
# [14] = qHTS assay to identify small molecule antagonists of the estrogen related receptor (ERR) signaling pathway from Tox21 library (AID 1224848); further: nearly all actives have a fitted effect of over 50% in size; further: potency means the concentration at half of the fitted maximal effect
# How it was run: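 Cells: ERR line, 2,000/well; 6 h preincubation 37 C/5% CO2. Cpd in DMSO via pin tool; 18 h, 37 C. ONE-Glo, 30 min RT, luminescence.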
# [15] = qHTS RealTime-Glo MT Cell Viability Assay in HEK293 cells - 32 hour (AID 1224868); further: nearly all actives have a fitted effect of over 50% in size; further: potency means the concentration at half of the fitted maximal effect
# How it was run: (§3)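 HEK293 cells seeded with NanoLuc/prosubstrate reagent, rested 5 h at 37 C, then dosed and kept at 37 C up to 40 h. Nonlytic real-time luminescence from viable cells read at 0, 8, 16, 24, 32 and 40 h.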
# [16] = qHTS RealTime-Glo MT Cell Viability Assay in HEK293 cells - 16 hour (AID 1224872); further: nearly all actives have a fitted effect of over 50% in size; further: potency means the concentration at half of the fitted maximal effect
# How it was run: as §3
# [17] = target: Nuclear receptor subfamily 1 group I member 3 (Homo sapiens) (UniProt Q14994); test: qHTS assay to identify small molecule antagonists of the constitutive androstane receptor (CAR) signaling pathway (AID 1224838);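 further: HepG2 cells stably expressing hCAR with CYP2B6 luciferase reporter stimulated by CITCO; nearly all actives have a fitted effect of over 40% in size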
# How it was run: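 HepG2-CYP2B6-hCAR cells; 4 h pre-incubation; cpd (15 conc) + CITCO 50 nM final; 24 h, 37 C/5% CO2; ONE-Glo, luminescence.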
# [18] = qHTS assay to identify small molecule agonists of H2AX (AID 1224845; active means well fitted activation curve with a large enough effect in the signal ratio in the repeat runs, not every such curve was filed as active; the % refers to the signal ratio)
# How it was run: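 Wild-type CHO-K1 cells plated overnight, then exposed 3 hr at 37C to compounds at 15 concentrations (0.76% DMSO). Lysed, then HTRF anti-pH2AX(S139)-cryptate/anti-H2AX-d2 detection after 24 hr at room temperature; emissions 665 and 620 nm.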
# [19] = qHTS assay to identify small molecule agonists of the hypoxia (HIF-1) signaling pathway (AID 1224846; active means well fitted activation curve with a large enough effect in the signal ratio in the repeat runs, not every such curve was filed as active; the % refers to the signal ratio)
# How it was run: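 Cell line: CellSensor HRE-bla ME-180; 2,000 cells/well; 0.5% dialyzed FBS; 5 h preincubation; DMSO compound pin transfer; 17 h, 37C, 5% CO2; CCF4-AM added; bla FRET signal scored for activation.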
# [20] = A CellTox Green Cytotoxicity Assay to monitor cytotoxicity in HEK293 cells - 0 hour (AID 1224869); further: nearly all actives have a fitted effect of over 50% in size
# How it was run: as §2
compound,measurement,setting,value
CC(c1cc(C(C)(C)C)cc(C(C)(C)C)c1O)c1cc(C(C)(C)C)cc(C(C)(C)C)c1O,Potency,[1],inactive
same,Potency,[2],inactive
same,Potency,[3],inactive
same,Potency,[4],inactive
same,Potency,[5],inactive
same,Potency,[6],inactive
same,"activity change, positive = activation",[7],-15.4%
same,Potency,[8],inactive
same,Potency,[9],inactive
same,Potency,[10],inactive
same,Potency,[11],inactive
same,Potency,[12],19.5 µM (active)
CN(C)CCOc1ccc(/C(=C(/CCCl)c2ccccc2)c2ccccc2)cc1,Potency,[13],inactive
same,Potency,[1],57.2 µM (active)
same,Potency,[3],inactive
same,Potency,[4],inactive
same,Potency,[5],40.9 µM (active)
same,Potency,[6],94.3 µM (active)
same,Potency,[14],51 µM (active)
same,"activity change, positive = activation",[7],-52.6%
same,Potency,[8],40.9 µM (active)
same,Potency,[15],36.4 µM (active)
same,Potency,[9],40.9 µM (active)
same,Potency,[10],45.8 µM (active)
same,Potency,[16],36.4 µM (active)
same,Potency,[11],36.4 µM (active)
same,Potency,[12],40.9 µM (active)
CC(C)(c1ccc(Oc2ccc(N)cc2)cc1)c1ccc(Oc2ccc(N)cc2)cc1,Potency,[17],inactive
same,Potency,[4],27.3 µM (active)
same,Potency,[5],24.5 µM (active)
same,Potency,[6],80 µM (active)
same,Potency,[8],inactive
same,Potency,[9],inactive
same,Potency,[10],inactive
same,Potency,[12],21.9 µM (active)
CCc1cccc(CC)c1,Potency,[1],inactive
same,Potency,[3],inactive
same,Potency,[5],inactive
same,Potency,[18],inactive
same,Potency,[19],inactive
same,Potency,[6],inactive
same,Potency,[14],inactive
same,"activity change, positive = activation",[7],-2.59%
same,Potency,[8],inactive
same,Potency,[20],inactive
same,Potency,[9],inactive
same,Potency,[10],inactive
same,Potency,[16],inactive
same,Potency,[11],inactive
same,max response,[12],23.9%
Oc1ccc(Cl)cc1C1CCCC1,Potency,[17],inactive
same,Potency,[2],inactive
same,Potency,[3],inactive
same,Potency,[18],inactive
same,Potency,[6],56.6 µM (active)
same,Potency,[14],inactive
same,"activity change, positive = activation",[7],6.21%
same,Potency,[20],inactive
same,Potency,[9],inactive
same,Potency,[10],49 µM (active)
same,Potency,[16],24.5 µM (active)
same,max response,[12],-29.3%
c1ccc(-c2ccc(C(c3ccccc3)n3ccnc3)cc2)cc1 (stereo not given),Potency,[17],inactive
same,Potency,[1],inactive
same,Potency,[2],29.8 µM (active)
same,Potency,[3],inactive
same,Potency,[4],inactive
same,Potency,[5],inactive
same,Potency,[14],23.7 µM (active)
same,"activity change, positive = activation",[7],-54.4% [at 42.5 µM]
same,Potency,[8],inactive
same,Potency,[15],30.1 µM (active)
same,Potency,[20],inactive
same,Potency,[9],inactive
same,Potency,[11],inactive
same,Potency,[12],26.8 µM (active)
Cc1ccc(Cl)c(N)c1Cl,Potency,[13],inactive
same,Potency,[3],inactive
same,Potency,[14],inactive
same,"activity change, positive = activation",[7],-0.961%
same,Potency,[8],inactive
same,Potency,[15],inactive
same,Potency,[20],inactive
same,Potency,[16],inactive
same,max response,[12],-1.11%
